Assay results reported in the supplement of paper PMC7669877.
± gives the uncertainty stated by the source.

These molecules were tested on Candidatus Liberibacter solanacearum in potato hairy roots (assay: relative CLso titer (% of untreated control); higher = less inhibition of bacterial titer). Conditions: 10 µM; 72 h.
Procedure: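 Primary screen of ~220 Spectrum collection (MicroSource) compounds at 10 µM (0.1% DMSO) on Candidatus Liberibacter solanacearum-infected potato hairy roots in multi-well plates (Gamborg B-5 medium, vacuum infiltrated, 21 °C, dark, 72 h). CLso titer was measured by qPCR of 16S rDNA normalised to potato RPL2 (2^-ddCq), pairwise-standardised against untreated controls, averaged over two biological replicates and expressed as % of untreated.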

| SMILES | relative CLso titer [%] |
| --- | --- |
| CCN(CC)CCOC(=O)C1(C2CCCCC2)CCCCC1 | 90.3 ± 40 |
| COc1cnc(NS(=O)(=O)c2ccc(N)cc2)nc1 | 119 ± 37 |
| CC(C)(Oc1ccc(CCNC(=O)c2ccc(Cl)cc2)cc1)C(=O)O | 153 ± 64 |
| CCCCCCCCCCCCCCCC(=O)OC[C@@H](NC(=O)C(Cl)Cl)[C@H](O)c1ccc([N+](=O)[O-])cc1 | 79.3 ± 10 |
| CC[C@H]1OC(=O)[C@H](C)[C@@H](O[C@H]2C[C@@](C)(OC)[C@@H](O)[C@H](C)O2)[C@H](C)[C@@H](O[C@@H]2O[C@H](C)C[C@H](N(C)C)[C@H]2O)[C@](C)(O)C[C@@H](C)C(=O)[C@H](C)[C@@H](O)[C@]1(C)O | 197 ± 120 |
| O=C(O)CCC(=O)Nc1ccc(S(=O)(=O)Nc2nccs2)cc1 | 100 ± 28 |
| CCN(CCCc1ccccc1)CCCc1ccccc1 | 66.9 ± 21 |
| COc1ccc(C(=O)c2ccccc2O)c(O)c1 | 86.9 ± 3.5 |
| CC(=O)OCC(=O)[C@@]1(O)CC[C@H]2[C@@H]3CCC4=CC(=O)CC[C@]4(C)[C@H]3C(=O)C[C@@]21C | 27.6 ± 3 |
| CC1(C)O[C@@H]2C[C@H]3[C@@H]4C[C@H](F)C5=CC(=O)C=C[C@]5(C)[C@H]4[C@@H](O)C[C@]3(C)[C@]2(C(=O)CO)O1 | 99.4 ± 17 |
| O=C(O)P(=O)(O)O | 165 ± 29 |
| CC(C)NCC(O)COc1ccc(CC(N)=O)cc1 (stereo not given) | 106 ± 58 |
| Clc1ccc(COC(Cn2ccnc2)c2ccc(Cl)cc2Cl)cc1 (stereo not given) | 101 ± 35 |
| CCC(=O)O[C@H]1[C@H](O[C@@H]2[C@@H](C)[C@H](O[C@H]3C[C@@](C)(OC)[C@@H](O)[C@H](C)O3)[C@@H](C)C(=O)O[C@H](CC)[C@@](C)(O)[C@H](O)[C@@H](C)C(=O)[C@H](C)C[C@@]2(C)O)O[C@H](C)C[C@@H]1N(C)C | 108 ± 26 |
| Nc1ccc(C(=O)Oc2ccccc2)c(O)c1 | 102 ± 12 |
| CN(C)CCC=C1c2ccccc2CCc2ccccc21 | 49 ± 2.5 |
| O=C(c1ccc(OCCN2CCCCC2)cc1)c1c(-c2ccc(O)cc2)sc2cc(O)ccc12 | 93 ± 3.9 |
| Nc1ncnc2c1ncn2[C@@H]1O[C@H](CO)[C@@H](O)[C@H]1O | 51.4 ± 22 |
| Oc1c(Cl)cc(Cl)cc1Sc1cc(Cl)cc(Cl)c1O | 55.8 ± 6.5 |
| CCC1(C)CC(=O)NC1=O (stereo not given) | 119.65 ± 0.011 |

| SMILES | relative CLso titer [%] |
| --- | --- |
| C[C@H]1O[C@H](O[C@H]2[C@H](O)[C@@H](O)[C@@H](O[C@H]3[C@H](O)[C@@H](O)C(O)O[C@@H]3CO)O[C@@H]2CO)[C@H](O)[C@@H](O)[C@@H]1N[C@H]1C=C(CO)[C@@H](O)[C@H](O)[C@H]1O (stereo not given in full) | 135 ± 70 |
| CN1CCN(CC(=O)N2c3ccccc3C(=O)Nc3cccnc32)CC1 | 56.9 ± 5.4 |
| COc1cc(CNC(=O)CCCC/C=C/C(C)C)ccc1O | 130 ± 4.3 |
| CC12CCC(CC1=O)C2(C)C (stereo not given) | 97 ± 38 |
| COc1ccc(C[C@H](N)C(=O)N[C@H]2[C@@H](O)[C@H](n3cnc4c(N(C)C)ncnc43)O[C@@H]2CO)cc1 | 91.8 ± 5.9 |
| COC(=O)Nc1nc2cc(C(=O)c3cccs3)ccc2[nH]1 | 79.7 ± 6.4 |
| CC1(C)S[C@@H]2[C@H](NC(=O)C(C(=O)O)c3ccccc3)C(=O)N2[C@H]1C(=O)O (stereo not given in full) | 43.3 ± 14 |
| Nc1ccc(C(=O)O)c(O)c1 | 73 ± 16 |
| C[C@H](CCC(=O)O)[C@H]1CC[C@H]2[C@@H]3C(=O)C[C@@H]4CC(=O)CC[C@]4(C)[C@H]3CC(=O)[C@]12C | 212 ± 78 |
| Cn1c(=O)c2c(ncn2C)n(C)c1=O | 42.2 ± 4.3 |
| C[C@@H]1C[C@H]2[C@@H]3C[C@H](F)C4=CC(=O)C=C[C@]4(C)[C@@]3(F)[C@@H](O)C[C@]2(C)[C@@]1(OC(=O)c1ccco1)C(=O)SCF | 92.9 ± 10 |
| CN(CCOc1ccc(CC2SC(=O)NC2=O)cc1)c1ccccn1 (stereo not given) | 87.5 ± 30 |
| CN(C)CCCN1c2ccccc2Sc2ccc(Cl)cc21 | 46.9 ± 8.8 |
| CO[C@@]1(NC(=O)CSCC#N)C(=O)N2C(C(=O)O)=C(CSc3nnnn3C)CS[C@@H]21 | 114 ± 30 |
| Cn1nnnc1SCC1=C(C(=O)O)N2C(=O)[C@@H](NC(=O)[C@H](OC=O)c3ccccc3)[C@H]2SC1 | 86.7 ± 26 |
| CN1CCOC(c2ccccc2)c2ccccc2C1 (stereo not given) | 100 ± 38 |
| CC(=O)N[C@@H](CS)C(=O)O | 55.7 ± 25 |
| C#C[C@]1(OC(C)=O)CC[C@H]2[C@@H]3CCC4=CC(=NO)CC[C@@H]4[C@H]3CC[C@@]21CC (mixture of isomers) | 64.9 ± 10 |
| Cc1ccc(C(=O)Nc2ccc(S(=O)(=O)O)c3cc(S(=O)(=O)O)cc(S(=O)(=O)O)c23)cc1NC(=O)c1cccc(NC(=O)Nc2cccc(C(=O)Nc3cc(C(=O)Nc4ccc(S(=O)(=O)O)c5cc(S(=O)(=O)O)cc(S(=O)(=O)O)c45)ccc3C)c2)c1 | 141 ± 37 |
| NCCc1ccc(O)c(O)c1 | 117 ± 26 |
